Compound activity as filed in PubChem.
TEAD-YAP block: TEAD-YAP interaction inhibition | HEK-TIYL cells, TEAD-Gal4/YAP UAS-luciferase luminescence | 640,000 tested, 1.4% active | inhibition, % at 9.12 µM; in the data active = inhibition above about 32%;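 note: 0% = median of test compound wells and 100% = reference inhibitor wells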
MITF primary: human MITF inhibition, primary screen; AlphaScreen MITF homodimerization, bead proximity signal; inhibition, % at 2.6 µM; 650,000 tested, 0.91% active; in the data active = inhibition above about 50%;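 note: 0% = vehicle wells with protein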
GPR151 ag: activates the human receptor GPR151 | Q8TDV0 | PathHunter beta-arrestin GPR151 cells, luminescence | activation, % at 11.2 µM | 650,000 tested, 1% active | AID 1508602; in the data active = activation above about 4.9%;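 note: 0% = median of compound wells and 100% = cells with positive control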
Target sequence (Q8TDV0 whole entry, looked up): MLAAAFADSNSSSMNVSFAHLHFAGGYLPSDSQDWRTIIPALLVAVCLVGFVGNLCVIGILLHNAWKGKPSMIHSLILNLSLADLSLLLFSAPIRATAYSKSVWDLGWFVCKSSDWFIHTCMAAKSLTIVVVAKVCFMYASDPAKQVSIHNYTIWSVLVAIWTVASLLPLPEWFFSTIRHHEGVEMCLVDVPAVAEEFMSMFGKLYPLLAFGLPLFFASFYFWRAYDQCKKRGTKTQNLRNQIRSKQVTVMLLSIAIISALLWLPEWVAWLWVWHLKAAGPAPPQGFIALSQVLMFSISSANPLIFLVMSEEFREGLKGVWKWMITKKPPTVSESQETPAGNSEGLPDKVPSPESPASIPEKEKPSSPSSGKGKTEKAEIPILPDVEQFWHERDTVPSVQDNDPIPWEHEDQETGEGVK
FBW7 act: activators of human E3 ligase FBW7; AID 1259310; 650,000 tested, 0.13% active; normalized activity (activation), % at 26.1 µM; Q969H0; AlphaScreen FBW7–phospho-cyclin E peptide binding, activator screen; in the data active = normalized activity above about 1.9%;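 note: purified mutant Fbw7 with reduced substrate affinity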
MITF confirm: human MITF inhibition, confirmation; shares compounds with MITF primary; AlphaScreen MITF homodimerization, biotin/His-MITF beads; inhibition, % at 2.6 µM; AID 1259372; 4,700 tested, 16% active;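 active = inhibition above a cutoff derived from the DMSO control wells, cut at about 28% in these data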;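 note: 0% = MITF dimer wells with DMSO only; inhibitors lower the bead chemiluminescence by keeping MITF from dimerizing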
AS interf DR: AlphaScreen optical interference, dose response counter-screen | shares compounds with MITF primary | IC50, µM | AID 1259373 | 480 tested, 6% active | AlphaScreen optical interference counterscreen, cell-free; call rule not given here
AS interf ctr: optically interferes with AlphaScreen signal; LysRS AlphaScreen counterscreen, signal interference, triplicate; shares compounds with MITF primary; inhibition, % at 2.6 µM; 4,700 tested, 7.6% active; AID 1259376;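 active = inhibition above a cutoff derived from the DMSO control wells, cut at about 30% in these data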
An asterisk follows results filed as active; / = no result given; ! = not confirmed by another sample. Most compounds without a hit are left out; they make up all but 3.5% or so of the library.

SMILES	TEAD-YAP block	MITF primary	GPR151 ag	FBW7 act	MITF confirm	AS interf ctr	others
CCC(C)N1CCN(Cc2ccc(Cl)cc2)CC1 (centres undefined)	2	74*	0	0	9	14
CCC(C)N1CCN(Cc2ccc(Br)cc2)CC1 (centres undefined)	-8	71*	0	0	6	11
CCOc1cc(CN2CCN(C(CC)CC)CC2)ccc1OC	4	78*	0	0	1	-5
CCOc1cccc(OCC)c2c(C)[n+](C)c(C)c1-2	-34	73*	0	0	79*	3	AS interf DR=>5.1
CN1CCN(c2ccc([N+](=O)[O-])cc2C(F)(F)F)CC1	-2	5	1	0	/	/
CC12CCC3C(CCC4CC=CCC43C)C1C/C(=N\O)C2=O (centres undefined)	-21	7	0	0	/	/
COc1ccccc1CCNCc1cccc(F)c1	0	14	-1	0	/	/
CCOC(=O)C1C2NC(=S)N(c3ccccc3)C1(C)Oc1c(OCC)cccc12 (centres undefined)	-7	35	0	0	/	/
CSc1ccc(CN2CCN(Cc3ccc(Cl)cc3)CC2)cc1	7	80*	2	0	11	16
Fc1cccc(CN2CCN(Cc3ccccc3F)CC2)c1	-1	70*	0	0	7	-6
CC(C)N1CCN(Cc2ccccc2[N+](=O)[O-])CC1	-6	63*	1	0	10	14
Oc1ccccc1CC1CC2CCN1CC2 (centres undefined)	2	4	0	0	/	/
CN1CCC2(C1)Oc1ccccc1O2	1	55*	-1	0	18	16
O=C(NC(C(Cl)(Cl)Cl)S(=O)(=O)O)c1ccccc1 (centres undefined) (tested in a mixture with another compound)	-6	-3	2	0	/	/
Cc1ccccc1OCC(=O)N1CCN(CCn2cccn2)CC1	-4	2	-1	0	/	/
CC(/C=C/c1c[nH]c2ccccc12)=N\O	3	9	1	0	/	/
CC(C)CC(NC(=O)C(C)NC(=O)C(N)Cc1ccc(O)cc1)C(=O)NC(CCCN=C(N)N)C(=O)O (centres undefined)	-6	-1	1	0	/	/
CCc1ccc(N2C(=O)CC(=O)NC2=O)cc1	1	69*	-1	0	7	15
NCCCC[C@@H]1NC(=O)[C@H]2CN(Cc3ccncc3)CCN2C1=O	3	17	1	1	/	/
Brc1cccc(CN2CCN(Cc3cccc(Br)c3)CC2)c1	2	77*	0	1	-3	10
COc1cc(CN2CCN(C(C)C)CC2)cc(OC)c1OC	5	82*	-1	0	3	18
Brc1ccccc1CN1CCOCC1	-9	36	0	0	/	/
CCCCN=Cc1c(O)[nH]c(=S)[nH]c1=O	8	16	0	0	/	/
C[N+]1(C)C2CCC1CC(OC(=O)C(CO)c1ccccc1)C2 (centres undefined)	-5	63*!	0	0	-1	-10
COc1ccc(CN2CCN(C)CC2)cc1Br	7	73*	1	1	3	10
SMILES	TEAD-YAP block	MITF primary	GPR151 ag	FBW7 act	MITF confirm	AS interf ctr	others
CC(C)CCNc1cnn(C23CC4CC(CC(C4)C2C(=O)O)C3)c(=O)c1Cl (centres undefined)	-1	-8	-2	0	/	/
COc1ccc(N2CCN(Cc3cccc(OC)c3)CC2)cc1	5	34	1	0	/	/
CC(=O)c1ccc(N2CCN(Cc3cccc(Cl)c3)CC2)cc1	-2	33	1	0	/	/
Cc1ccc(CN2CCN(C(C)C)CC2)cc1	7	54*	0	0	-4	-6
COc1ccc2oc3c(c2c1)NC(=O)CN=C3c1ccc(F)cc1	1	20	-2	0	/	/
COc1ccccc1CN1CCN(Cc2ccc(Cl)cc2)CC1	-6	73*	0	0	8	10
COc1cccc(CN2CCN(Cc3ccc(C)cc3)CC2)c1	-12	77*	-1	0	8	1
CC(=O)Nc1ccc(NC(=S)NC(NC(=O)CF)C(Cl)(Cl)Cl)cc1 (centres undefined)	4	-4	-1	0	/	/
N#Cc1ccc(NC(=O)COC(=O)COc2ccc3ccccc3c2)cc1Cl	2	4	1	0	/	/
CCOC(=O)C1=C(CC)OC(N)=C(C#N)C12C(=O)Nc1ccc(Br)cc12 (centres undefined)	-1	15	1	0	/	/
CC1CCc2c(cnc3scc[n+]23)C1 (centres undefined)	0	18	-2	1	/	/
Cc1cccc(CN2CCN(Cc3ccccc3C)CC2)c1	-6	64*	0	0	-3	-4
O=[N+]([O-])c1ccc(N2CCNCC2)cc1NCCO	-25	3	0	0	/	/
O=C1SCC2N1CCCNC21CCCCC1 (centres undefined)	-8	-4	0	0	/	/
O=C(COc1ccc(Br)cc1)N1CCN(Cc2ccncc2)CC1	2	100*	1	0	-4	-2
CCN(CC)C(=O)c1ccc(NC(=O)CN2CCCCC2)cc1	-3	12	-1	0	/	/
CCOC(=O)C1=C(C)OC(N)=C(C#N)C12C(=O)N(CC(N)=O)c1ccccc12 (centres undefined)	-2	-27	0	0	/	/
CC(=O)c1ccc(N2CCN(Cc3ccc(F)cc3)CC2)cc1	-11	30	0	0	/	/
CCCCCc1nc2ccccc2c(=O)n1-c1ccccc1O	12	-6	0	0	/	/
Fc1cccc(F)c1CN1CCN(c2ccccc2)CC1	6	56*	-1	0	3	-7
CCC(C)N1CCN(Cc2ccccc2)CC1 (centres undefined)	11	66*	0	0	-4	-8
Clc1cccc(CN2CCN(Cc3cccc(Br)c3)CC2)c1	10	50	0	0	/	/
COc1ccc(CN2CCN(c3ccccc3F)CC2)cc1OC	-5	52*	0	0	15	-9
CCOc1cc(CN2CCN(c3ccccc3F)CC2)ccc1O	-2	30	-2	0	/	/
Cc1ccc(-c2nc(CSCC(=O)N3CCC4(CC3)OCCO4)c(C)o2)cc1	50*	1	-1	0	/	/
Cc1cccc(CN2CCN(Cc3ccccc3F)CC2)c1	-2	79*	-1	0	10	12
O=C(Cc1ccc(Cl)cc1)N1CCN(Cc2ccccc2)CC1	-7	1	2	0	/	/
COc1ccccc1CN1CCN(Cc2ccc(SC)cc2)CC1	-6	81*	0	0	13	15
C[C@H]1NC(=O)[C@H]2CN(Cc3cccc4cccnc34)CCN2C1=O	1	-3	-1	0	/	/
CCOc1cc(CNC2CN3CCC2CC3)ccc1OCc1ccccc1 (centres undefined)	-2	37	0	0	/	/
